34 molecules from PubChem BioAssay (NCATS) can be followed below.

Values without a mark were called inactive. Records with an inconclusive call do not appear. Calls of active or inactive are those of the source. Calls come from the whole dose curve; as a rule, active = well fitted inhibition curve with a large enough effect; inconclusive = small, poorly fitted or top-dose-only effect; inactive = no such curve, though single readings can be large or run the other way.

One assay can be described thus: qHTS assay for measurement of the activity of small molecule inhibitors on Zika virus induced Caspase-3 activity in human iPSC derived neural progenitor cells (hNPCs) (AID 1224857). Note: % of control where 0% means no effect; nearly all actives have a fitted effect of over 65% in size. The settings on record: hNPCs ZIKV-induced caspase-3/7, Caspase-Glo luminescence, 6 h; series mostly up to 45.7 µM; activity change, negative = inhibition: at the top concentration. The method in brief:
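Zika virus (2 FFU/cell) infection of human iPSC-derived NPCs, 6 h, following 1 h compound preincubation. Read-out: Caspase-Glo 3/7 luminescence.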
In general terms: qHTS replaces the single test concentration by a dilution series.
With `O=Cc1ccccc1C=O`, the “activity change, negative = inhibition” value is 2.36%.
Still for that read-out and setting: the value for `OCC(CO)N[C@H]1C[C@](O)(CO)[C@@H](O)[C@H](O)[C@H]1O` was 26.8%; that for `CC(C)(C)NCC(O)COc1ccc(NC(=O)NC2CCCCC2)cc1` (stereo not given) was 2.54%; that for `C[C@@H](O)[C@H](N)C(=O)O` was 3.09% [at 20.5 µM].
As for `O=C(O)c1ccccc1O`, the “activity change, negative = inhibition” value was 2.27%.
Still for that read-out and setting: the value for `O=c1cc[nH]c(=O)[nH]1` was -12.6%; that for `O=C1OC(OC(=O)c2cccnc2Nc2cccc(C(F)(F)F)c2)c2ccccc21` (stereo not given) was -21.6%.
As for `CC(C)C(=O)c1c(C(C)C)nn2ccccc12`, the call was inactive.
`CC(=O)Oc1ccc(C2(c3ccc(OC(C)=O)cc3)C(=O)Nc3ccccc32)cc1`: the “activity change, negative = inhibition” value is -9.2%.
On the same count and under the same terms, the value for `COc1cc2[nH]c(=O)[nH]c(=O)c2cc1OC` was 7.24%; that for `CC1(C)Oc2ccc(C#N)cc2[C@@H](N2CCCC2=O)[C@@H]1O` was 3.46%; that for `Cc1ncc(COP(=O)(O)O)c(C=O)c1O` was -9.74%.
Turning to `CCCCC/C(C=O)=C\c1ccccc1`, the “activity change, negative = inhibition” value was -16.1%.
Same read-out and setting: the value for `Oc1cn2c(n1)Nc1ccc(Cl)c(Cl)c1C2` was 17.7% [at 20.5 µM].
Same read-out and setting: the value for `Nc1ccc(S(=O)(=O)Nc2ccc(Cl)nn2)cc1` was 15.8%; that for `O=C(O)[C@@H]1CSCN1` was -5.37%.

The next assay is described as follows: qHTS assay for measurement of the activity of small molecule inhibitors on Zika virus induced Caspase-3 activity in human astrocytoma cells (AID 1224859).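 Note: plate controls were ZIKV-infected untreated cells for no effect and uninfected cells for full effect.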 The settings on record: SNB-19 ZIKV-induced caspase-3/7, luminescence, 6 h; series mostly up to 45.7 µM; activity change, negative = inhibition: at the top concentration. Summed up: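 Caspase activation in ZIKV-infected SNB-19 cells (2 FFU/cell, 6 h) measured by Caspase-Glo 3/7 luminescence after 30 min RT; compound pre-incubated 1 h; normalised to uninfected and infected controls.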
Take `CC(C(O)c1ccc(O)cc1)N1CCC(Cc2ccccc2)CC1` (stereo not given): the call was inactive.
On to `O=c1[nH]cnc2c1ncn2[C@@H]1O[C@H](CO)[C@@H](O)[C@H]1O`, for which the “activity change, negative = inhibition” value is -0.459%.
As to `Nc1cc(=O)[nH]c(N)n1`, the molecule was called inactive.
As for `O=c1cc[nH]c(=S)[nH]1`, the “activity change, negative = inhibition” value is 4.23%.
Still for that read-out and setting: the same measure for `NC1[C@H]2CN(c3nc4c(cc3F)c(=O)c(C(=O)O)cn4-c3ccc(F)cc3F)C[C@@H]12` (stereo not given in full): -6.64%.
Same read-out and setting: the same measure for `C[C@H](NC(CCc1ccccc1)C(=O)O)C(=O)N1CCC[C@H]1C(=O)O` (stereo not given in full): -5.84%.
Turning to `NS(=O)(=O)c1cc2c(cc1C(F)(F)F)NC(Cc1ccccc1)NS2(=O)=O` (stereo not given), the “activity change, negative = inhibition” value was -0.584%.
The same measure, in the same setting: the same measure for `Oc1ccc(C(O)CNCCCCCCNCC(O)c2ccc(O)c(O)c2)cc1O` (stereo not given): -3.78%.
Regarding `N[C@H]1C(O)O[C@H](CO)[C@@H](O)[C@@H]1O` (stereo not given in full), the “activity change, negative = inhibition” value is -3.88%.
The same measure, in the same setting: the value for `O=C(O)Cc1sc(-c2ccccc2)nc1-c1ccc(Cl)cc1` was 3.55%.
Still for that read-out and setting: the same measure for `C[C@H](N)[C@H](O)c1cccc(O)c1`: 2.46%.
For `CC1=C(CC(=O)O)c2cc(F)ccc2/C1=C\c1ccc(S(C)(=O)=O)cc1`, the molecule was classed as inactive.
Regarding `CCN(CC)CCNC(=O)c1c(C)[nH]c(/C=C2\C(=O)Nc3ccc(F)cc32)c1C`, the “activity change, negative = inhibition” value was 27.3%.
The same measure, in the same setting: the same measure for `N=c1c[n+](N2CCOCC2)[n-]o1`: 13.5%.
On the same count and under the same terms, the value for `CC(C)(C)C(=O)NCCCC(=O)O` was -3.16%; that for `O=C(CCCN1CCN(c2ccccn2)CC1)c1ccc(F)cc1` was 4.98%.
On the same count and under the same terms, the value for `COC(=O)[C@H]1[C@H]2C[C@@H]3c4[nH]c5cc(OC)ccc5c4CCN3C[C@H]2C[C@@H](OC(=O)COc2ccc(OC)cc2)[C@@H]1OC` was 3.06%; that for `C/C(=C(\CCOP(=O)(O)O)SC(=O)c1ccccc1)N(C=O)Cc1cnc(C)nc1N` was 26.7% [at 4.53 µM].
In the case of `O=Cc1ccccc1C=O`, the “activity change, negative = inhibition” value is -1.83%.
The same measure, in the same setting: the value for `OCC(CO)N[C@H]1C[C@](O)(CO)[C@@H](O)[C@H](O)[C@H]1O` was 11.5%; that for `CC(C)(C)NCC(O)COc1ccc(NC(=O)NC2CCCCC2)cc1` (stereo not given) was -1.06%.
Still for that read-out and setting: the value for `C[C@@H](O)[C@H](N)C(=O)O` was -11.2% [at 20.5 µM]; that for `O=C(O)c1ccccc1O` was 4.49%; that for `O=c1cc[nH]c(=O)[nH]1` was -5.96%.
Still for that read-out and setting: the same measure for `O=C1OC(OC(=O)c2cccnc2Nc2cccc(C(F)(F)F)c2)c2ccccc21` (stereo not given): -1.22%.
As to `CC(C)C(=O)c1c(C(C)C)nn2ccccc12`, the outcome was inactive.
As to `CC(=O)Oc1ccc(C2(c3ccc(OC(C)=O)cc3)C(=O)Nc3ccccc32)cc1`, the “activity change, negative = inhibition” value is -6.14%.
As for `COc1cc2[nH]c(=O)[nH]c(=O)c2cc1OC`, the “activity change, negative = inhibition” value was 7.59%.
As to `CC1(C)Oc2ccc(C#N)cc2[C@@H](N2CCCC2=O)[C@@H]1O`, the “activity change, negative = inhibition” value is -3.85%.
The same measure, in the same setting: the value for `Cc1ncc(COP(=O)(O)O)c(C=O)c1O` was -8.93%; that for `CCCCC/C(C=O)=C\c1ccccc1` was -6.09%; that for `Oc1cn2c(n1)Nc1ccc(Cl)c(Cl)c1C2` was 1.05% [at 20.5 µM].
On the same count and under the same terms, the value for `Nc1ccc(S(=O)(=O)Nc2ccc(Cl)nn2)cc1` was -2.9%.
As to `O=C(O)[C@@H]1CSCN1`, the “activity change, negative = inhibition” value is -2.53%.
